# Laboratory results taken from PubChem BioAssay (NCATS).
# Calls of active or inactive are those of the source. The call rests on the fitted dose curve.
# Columns and labels:
# Test in all cases: Confirmatory Screen for Target Class Profiling of Small Molecule Inhibitors of Methyltransferases (AID 1745852); on activity change, negative = inhibition: on the % scale 0 is the no-effect control and ±100 the full control effect
# [1] = target: Catechol O-methyltransferase (Homo sapiens) (UniProt P21964); conditions: MTase-Glo luminescence, SAH detection, recombinant enzyme; measured here: COMT max response; stronger effect = lower value
# [2] = target: Guanidinoacetate N-methyltransferase (Homo sapiens) (UniProt Q14353); conditions: MTase-Glo luminescence, SAH detection, recombinant enzyme; activity change, negative = inhibition: at 57.3 µM (top of the series) unless noted; series mostly up to 57.3 µM
# [3] = target: Nicotinamide N-methyltransferase (Homo sapiens) (UniProt P40261); conditions: MTase-Glo luminescence, SAH detection, recombinant enzyme; measured here: NNMT max response; stronger effect = lower value
# [4] = target: Phenylethanolamine N-methyltransferase (Homo sapiens) (UniProt P11086); conditions: MTase-Glo luminescence, SAH detection, recombinant enzyme; measured here: PNMT max response; stronger effect = lower value
# Potency means the concentration at half of the fitted maximal effect.
# Sequence of Nicotinamide N-methyltransferase (Homo sapiens) (P40261 whole entry, looked up): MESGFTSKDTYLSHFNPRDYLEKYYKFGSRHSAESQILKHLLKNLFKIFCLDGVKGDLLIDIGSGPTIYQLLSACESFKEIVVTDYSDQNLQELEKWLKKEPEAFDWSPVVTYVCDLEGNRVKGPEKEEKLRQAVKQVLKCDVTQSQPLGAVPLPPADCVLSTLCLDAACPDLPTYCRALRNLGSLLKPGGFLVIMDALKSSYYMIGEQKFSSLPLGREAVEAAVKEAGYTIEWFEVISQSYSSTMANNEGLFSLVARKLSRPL
# Sequence of Catechol O-methyltransferase (Homo sapiens) (P21964 whole entry, looked up): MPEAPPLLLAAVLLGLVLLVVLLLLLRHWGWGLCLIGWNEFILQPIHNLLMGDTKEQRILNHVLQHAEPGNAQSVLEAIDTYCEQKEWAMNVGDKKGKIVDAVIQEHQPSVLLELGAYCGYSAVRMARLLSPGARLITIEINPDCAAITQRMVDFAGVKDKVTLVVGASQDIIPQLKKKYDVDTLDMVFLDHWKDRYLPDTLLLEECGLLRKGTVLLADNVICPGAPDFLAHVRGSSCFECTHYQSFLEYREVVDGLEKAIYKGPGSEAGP
# Sequence of Phenylethanolamine N-methyltransferase (Homo sapiens) (P11086 whole entry, looked up): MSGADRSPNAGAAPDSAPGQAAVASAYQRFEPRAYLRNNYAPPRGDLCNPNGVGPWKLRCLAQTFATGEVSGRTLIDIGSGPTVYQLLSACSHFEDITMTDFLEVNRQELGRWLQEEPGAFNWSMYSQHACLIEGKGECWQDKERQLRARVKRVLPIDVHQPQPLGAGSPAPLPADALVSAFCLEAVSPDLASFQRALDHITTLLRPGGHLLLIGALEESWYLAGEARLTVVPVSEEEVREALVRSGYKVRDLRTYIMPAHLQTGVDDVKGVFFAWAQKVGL
SMILES,activity [1],"activity change, negative = inhibition [2]",activity [3],activity [4],Potency [2]
CC(C)Cn1c(=O)c2ccccc2n2c(CCC(=O)N3CCN(c4ccccc4)CC3)nnc12,2.06%,0%,-46.8%,-1.48%,
CCOc1cc(CNc2ccc(C(=O)O)cc2)ccc1OCc1ccccc1,-41.3%,0.912%,-22.2%,-2.65%,
CC1CC(C)CN(S(=O)(=O)c2ccc3c(c2)oc(=O)n3CC(=O)Nc2ccc(Cl)cc2)C1 (stereo unspecified),-4.03%,-1.24%,-8.67%,-61.6%,
O=C(Cn1c(=O)oc2cc(S(=O)(=O)N3CCCC3)ccc21)NCCC1=CCCCC1,-0.904%,0.588%,1.35%,-61.9%,
FC(F)(F)c1ccnc(N2CC[C@H](c3nnc(-c4ccncc4)o3)C2)n1,2.16%,0.304% [at 85.7 µM],-59.3%,3.21%,
CC(C)Cn1c(=O)c2ccccc2n2c(CCC(=O)Nc3ccc(F)c(F)c3)nnc12,-1.85%,1.46%,-38.2%,-5.35%,
Cn1c(C(=O)NCCN2CCCCC2)cc2c1CCN(Cc1cccc(F)c1)C2,7.65%,15.7%,7.53%,7.04%,
Cc1ccc2c(c1)c(=O)[nH]c1c(C(=O)NCc3ccc4c(c3)OCO4)sc(=S)n12,-32.7%,,-60.7%,-35.6%,17.1 µM (active)
Cc1ccc(N(C)S(=O)(=O)c2ccc3c(c2)n(C)c(=O)n3C)cc1,-6.35%,,-47%,-7.47%,0.192 µM (active)
